What all share (assay): DAPPL (digital affinity profiling via proximity ligation, sequencing); 10 mM Tris-HCl pH 7.5, 50 mM NaCl, 1 mM DTT, 4% glycerol, room temperature, 30 min; GST-TFs on glutathione beads, 16-mer random dsDNA library, 0.1% formaldehyde crosslink after washing; high values mean tight binding
Common to all, as to details: protein: recombinant; tags: N-terminal GST; dsDNA, one strand shown

In one assay the target is T1, ELK1 (Homo sapiens, UniProt P19419 1-428).
T1 sequence: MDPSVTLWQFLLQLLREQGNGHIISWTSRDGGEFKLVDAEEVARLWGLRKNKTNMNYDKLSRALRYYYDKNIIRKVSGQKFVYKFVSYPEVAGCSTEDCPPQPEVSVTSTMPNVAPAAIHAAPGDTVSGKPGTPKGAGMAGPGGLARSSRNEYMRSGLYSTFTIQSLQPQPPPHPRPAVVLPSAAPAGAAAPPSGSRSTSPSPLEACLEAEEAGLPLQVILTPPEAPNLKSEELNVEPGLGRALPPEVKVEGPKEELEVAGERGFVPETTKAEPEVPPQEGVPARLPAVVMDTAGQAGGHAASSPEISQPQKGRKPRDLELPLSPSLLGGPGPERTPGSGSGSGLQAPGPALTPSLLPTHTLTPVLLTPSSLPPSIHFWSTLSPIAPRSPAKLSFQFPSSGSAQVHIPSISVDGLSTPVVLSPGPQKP
The gist of the method:
(§1)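 Beads coated with glutathione captured GST-fused human transcription factors that had been expressed in yeast, and the factors were then given DNA barcodes and pooled with a tag-only sample. The pools were incubated with 200 nmole of a random double-stranded 16-mer DNA library in Tris/NaCl/DTT/glycerol buffer for 30 min at room temperature, washed, crosslinked with 0.1% formaldehyde and proximity-ligated with BsaI/T4 ligase at 37 °C for 1 h. PCR amplification and Illumina NextSeq500 sequencing came last. Binding signal is each hexamer's read frequency for a factor divided by its frequency for the tag-only sample.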

The target of the next assay is T2, GABPA (Homo sapiens, UniProt Q06546 1-454).
T2 sequence: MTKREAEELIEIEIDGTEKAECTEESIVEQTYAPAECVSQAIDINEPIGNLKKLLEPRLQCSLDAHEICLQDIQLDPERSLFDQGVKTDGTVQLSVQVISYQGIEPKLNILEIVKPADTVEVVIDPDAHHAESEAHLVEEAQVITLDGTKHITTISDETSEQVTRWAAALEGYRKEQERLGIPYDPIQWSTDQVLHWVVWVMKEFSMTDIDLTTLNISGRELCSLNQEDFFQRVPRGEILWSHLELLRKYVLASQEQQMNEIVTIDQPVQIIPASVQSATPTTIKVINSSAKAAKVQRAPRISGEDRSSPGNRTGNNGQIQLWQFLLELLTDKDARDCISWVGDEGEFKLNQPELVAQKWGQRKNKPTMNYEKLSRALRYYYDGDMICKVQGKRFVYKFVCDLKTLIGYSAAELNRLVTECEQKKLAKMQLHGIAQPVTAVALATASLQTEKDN
In outline: as §1

The target in the next assay is T3, ERG (Homo sapiens, UniProt P11308 1-479).
T3 sequence: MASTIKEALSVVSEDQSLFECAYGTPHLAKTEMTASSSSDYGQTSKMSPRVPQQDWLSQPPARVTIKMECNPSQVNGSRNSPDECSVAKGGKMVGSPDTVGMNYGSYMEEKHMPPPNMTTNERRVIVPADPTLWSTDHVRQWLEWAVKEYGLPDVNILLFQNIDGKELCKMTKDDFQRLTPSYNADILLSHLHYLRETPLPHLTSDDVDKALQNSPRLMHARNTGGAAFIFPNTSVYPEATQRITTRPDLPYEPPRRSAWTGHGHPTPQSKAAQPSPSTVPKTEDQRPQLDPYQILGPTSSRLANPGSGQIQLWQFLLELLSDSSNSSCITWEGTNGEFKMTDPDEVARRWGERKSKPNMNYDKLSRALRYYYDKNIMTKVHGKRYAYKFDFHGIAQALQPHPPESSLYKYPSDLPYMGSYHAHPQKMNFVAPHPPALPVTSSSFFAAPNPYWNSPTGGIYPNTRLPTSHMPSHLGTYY
The gist of the method: as §1

The next assay concerns the target ELF1 (Homo sapiens, UniProt P32519 1-619). The gist of the method: as §1
The next assay addresses T4, EHF (Homo sapiens, UniProt Q9NZC4 1-300).
T4 sequence: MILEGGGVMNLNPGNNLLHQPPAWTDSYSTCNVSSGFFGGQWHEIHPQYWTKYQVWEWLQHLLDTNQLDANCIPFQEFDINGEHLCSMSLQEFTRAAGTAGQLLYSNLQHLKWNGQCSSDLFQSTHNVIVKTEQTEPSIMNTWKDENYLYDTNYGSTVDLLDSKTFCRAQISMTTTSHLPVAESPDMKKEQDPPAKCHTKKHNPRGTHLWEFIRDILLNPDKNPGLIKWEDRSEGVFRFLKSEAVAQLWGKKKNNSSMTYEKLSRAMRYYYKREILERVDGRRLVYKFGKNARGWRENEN
In outline:
as §1

A further assay has as its target SPI1 (Homo sapiens, UniProt P17947 1-270). The gist of the method:
as §1

Another assay addresses SPIB (Homo sapiens, UniProt Q01892 1-262). In outline:
as §1

The next assay addresses T5, FEV (Homo sapiens, UniProt Q99581 1-238).
T5 sequence: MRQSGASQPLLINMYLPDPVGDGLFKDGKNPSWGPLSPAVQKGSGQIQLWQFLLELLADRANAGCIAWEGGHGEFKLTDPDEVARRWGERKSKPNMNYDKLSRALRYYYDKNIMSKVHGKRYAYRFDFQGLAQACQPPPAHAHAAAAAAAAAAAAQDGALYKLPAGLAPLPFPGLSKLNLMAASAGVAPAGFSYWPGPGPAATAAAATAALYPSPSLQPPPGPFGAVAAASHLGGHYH
In outline: as §1

A further assay deals with ETV5 (Homo sapiens, UniProt P41161 1-510). The gist of the method: as §1
Chain of ETV5 (P41161 whole entry): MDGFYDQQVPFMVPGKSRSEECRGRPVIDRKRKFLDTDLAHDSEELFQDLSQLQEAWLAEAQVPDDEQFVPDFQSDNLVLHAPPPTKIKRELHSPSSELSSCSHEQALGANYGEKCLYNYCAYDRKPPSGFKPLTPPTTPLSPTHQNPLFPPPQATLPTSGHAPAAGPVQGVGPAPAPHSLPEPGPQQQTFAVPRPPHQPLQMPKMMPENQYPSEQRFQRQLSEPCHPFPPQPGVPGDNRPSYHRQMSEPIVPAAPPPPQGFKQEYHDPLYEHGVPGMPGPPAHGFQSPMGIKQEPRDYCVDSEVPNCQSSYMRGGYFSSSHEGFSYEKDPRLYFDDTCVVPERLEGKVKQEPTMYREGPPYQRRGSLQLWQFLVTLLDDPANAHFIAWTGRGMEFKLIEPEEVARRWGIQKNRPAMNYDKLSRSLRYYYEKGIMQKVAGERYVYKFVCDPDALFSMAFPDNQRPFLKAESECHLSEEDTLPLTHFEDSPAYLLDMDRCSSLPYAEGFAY
Another assay has as its target ELF4 (Homo sapiens, UniProt Q99607 1-663). The gist of the method: as §1
A further assay concerns the target T6, ELK4 (Homo sapiens, UniProt P28324-2 1-405).
T6 sequence: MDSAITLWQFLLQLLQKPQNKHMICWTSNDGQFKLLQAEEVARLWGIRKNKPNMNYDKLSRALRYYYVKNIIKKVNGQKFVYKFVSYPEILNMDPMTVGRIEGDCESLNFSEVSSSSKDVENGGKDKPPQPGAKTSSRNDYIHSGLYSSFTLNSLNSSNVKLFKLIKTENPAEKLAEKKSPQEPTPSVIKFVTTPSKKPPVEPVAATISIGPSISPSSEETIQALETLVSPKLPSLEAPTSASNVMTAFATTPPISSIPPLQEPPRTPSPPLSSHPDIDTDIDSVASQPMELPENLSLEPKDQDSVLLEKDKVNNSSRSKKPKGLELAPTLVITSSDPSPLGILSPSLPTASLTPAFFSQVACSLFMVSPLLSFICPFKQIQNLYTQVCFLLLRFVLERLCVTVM
The gist of the method:
as §1

Another assay concerns the target T7, ETV2 (Homo sapiens, UniProt O00321 1-342).
T7 sequence: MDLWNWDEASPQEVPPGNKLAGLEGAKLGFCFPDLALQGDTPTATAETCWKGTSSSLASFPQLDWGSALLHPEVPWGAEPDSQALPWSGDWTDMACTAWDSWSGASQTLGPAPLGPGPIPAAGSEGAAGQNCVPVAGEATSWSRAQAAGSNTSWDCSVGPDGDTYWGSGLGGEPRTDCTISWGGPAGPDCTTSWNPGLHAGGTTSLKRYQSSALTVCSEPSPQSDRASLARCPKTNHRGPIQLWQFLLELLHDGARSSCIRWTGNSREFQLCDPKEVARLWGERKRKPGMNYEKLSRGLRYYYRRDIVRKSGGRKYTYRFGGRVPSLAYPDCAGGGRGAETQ
In outline: as §1

The target of another assay is ETV1 (Homo sapiens, UniProt P50549 1-477). In outline:
as §1

The next assay concerns the target T8, ERF (Homo sapiens, UniProt P50548 1-548).
T8 sequence: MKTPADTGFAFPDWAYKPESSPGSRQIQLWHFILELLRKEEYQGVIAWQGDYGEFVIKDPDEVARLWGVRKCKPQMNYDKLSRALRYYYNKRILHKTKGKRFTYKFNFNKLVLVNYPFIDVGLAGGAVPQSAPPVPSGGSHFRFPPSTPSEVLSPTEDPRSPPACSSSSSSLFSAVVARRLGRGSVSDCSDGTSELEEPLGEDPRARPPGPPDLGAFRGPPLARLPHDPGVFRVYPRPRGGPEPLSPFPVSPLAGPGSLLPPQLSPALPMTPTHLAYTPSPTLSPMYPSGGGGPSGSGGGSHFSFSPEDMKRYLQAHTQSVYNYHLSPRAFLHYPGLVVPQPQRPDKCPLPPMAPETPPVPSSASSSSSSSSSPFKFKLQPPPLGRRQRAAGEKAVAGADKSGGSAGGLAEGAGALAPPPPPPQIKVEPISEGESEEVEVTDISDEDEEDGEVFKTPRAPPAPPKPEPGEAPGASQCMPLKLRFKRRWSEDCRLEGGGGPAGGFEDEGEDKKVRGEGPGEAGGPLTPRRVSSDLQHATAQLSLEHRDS
In outline: as §1

Another assay has as its target T9, ETV3L (Homo sapiens, UniProt Q6ZN32 1-361).
T9 sequence: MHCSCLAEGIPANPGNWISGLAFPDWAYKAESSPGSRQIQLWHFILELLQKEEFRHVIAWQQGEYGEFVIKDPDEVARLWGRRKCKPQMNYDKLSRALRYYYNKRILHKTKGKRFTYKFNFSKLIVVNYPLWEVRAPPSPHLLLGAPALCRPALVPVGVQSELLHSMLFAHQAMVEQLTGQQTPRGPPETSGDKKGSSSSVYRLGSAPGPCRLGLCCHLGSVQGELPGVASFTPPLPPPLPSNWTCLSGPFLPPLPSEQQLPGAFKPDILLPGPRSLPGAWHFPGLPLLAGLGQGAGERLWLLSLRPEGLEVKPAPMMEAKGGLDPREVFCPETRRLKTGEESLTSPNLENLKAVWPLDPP
In outline: as §1

The next assay concerns the target T10, ETS2 (Homo sapiens, UniProt P15036 1-469).
T10 sequence: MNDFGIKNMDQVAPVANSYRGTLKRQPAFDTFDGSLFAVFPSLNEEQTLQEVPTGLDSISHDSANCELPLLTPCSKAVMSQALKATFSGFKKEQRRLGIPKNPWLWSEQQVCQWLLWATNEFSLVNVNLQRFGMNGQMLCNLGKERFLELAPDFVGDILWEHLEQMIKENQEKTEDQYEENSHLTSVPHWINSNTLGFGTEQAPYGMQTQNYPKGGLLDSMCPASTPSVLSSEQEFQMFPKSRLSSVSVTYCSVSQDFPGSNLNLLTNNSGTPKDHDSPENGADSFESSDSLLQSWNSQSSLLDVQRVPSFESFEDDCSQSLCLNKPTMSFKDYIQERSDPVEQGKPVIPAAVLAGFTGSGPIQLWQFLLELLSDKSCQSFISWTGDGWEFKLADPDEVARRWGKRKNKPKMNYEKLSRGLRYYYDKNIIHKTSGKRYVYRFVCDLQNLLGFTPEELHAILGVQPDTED
The gist of the method:
as §1

The next assay addresses T11, ETV7 (Homo sapiens, UniProt Q9Y603 1-341).
T11 sequence: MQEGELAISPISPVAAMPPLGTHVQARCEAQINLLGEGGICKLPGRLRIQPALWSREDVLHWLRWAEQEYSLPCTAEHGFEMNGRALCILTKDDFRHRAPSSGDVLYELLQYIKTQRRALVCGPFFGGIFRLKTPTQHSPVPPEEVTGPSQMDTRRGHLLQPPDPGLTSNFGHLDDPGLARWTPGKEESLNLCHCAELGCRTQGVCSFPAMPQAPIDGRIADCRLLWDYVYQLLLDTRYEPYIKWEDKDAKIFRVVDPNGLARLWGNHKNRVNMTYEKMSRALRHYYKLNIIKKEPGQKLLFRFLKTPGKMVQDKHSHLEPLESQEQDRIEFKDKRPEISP
The gist of the method:
as §1

The target in another assay is T12, ETV3 (Homo sapiens, UniProt P41162-2 1-143).
T12 sequence: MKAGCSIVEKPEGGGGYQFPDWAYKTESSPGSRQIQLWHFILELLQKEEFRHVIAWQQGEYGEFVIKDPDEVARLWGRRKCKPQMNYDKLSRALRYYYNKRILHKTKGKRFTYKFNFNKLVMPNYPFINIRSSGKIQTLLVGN
In outline: as §1

The target of a further assay is ETV6 (Homo sapiens, UniProt P41212 1-452). In outline:
as §1

This is an account of results in paper PMC7862700, “An all-to-all approach to the identification of sequence-specific readers for epigenetic DNA modifications on cytosine”.

Chain of ETV1 (P50549 whole entry): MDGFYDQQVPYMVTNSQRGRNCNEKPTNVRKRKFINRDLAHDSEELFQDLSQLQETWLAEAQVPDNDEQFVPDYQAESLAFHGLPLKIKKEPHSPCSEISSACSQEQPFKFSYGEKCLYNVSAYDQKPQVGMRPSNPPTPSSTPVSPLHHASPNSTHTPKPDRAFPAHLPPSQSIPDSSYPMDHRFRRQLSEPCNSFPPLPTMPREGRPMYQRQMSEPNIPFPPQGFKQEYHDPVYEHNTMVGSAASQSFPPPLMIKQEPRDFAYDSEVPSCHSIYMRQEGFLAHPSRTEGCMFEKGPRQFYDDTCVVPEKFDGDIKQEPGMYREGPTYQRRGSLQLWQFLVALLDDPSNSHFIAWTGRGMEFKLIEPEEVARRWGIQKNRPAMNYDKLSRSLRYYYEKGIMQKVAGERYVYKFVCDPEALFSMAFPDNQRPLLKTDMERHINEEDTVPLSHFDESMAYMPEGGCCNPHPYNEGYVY
Chain of ETV6 (P41212 whole entry): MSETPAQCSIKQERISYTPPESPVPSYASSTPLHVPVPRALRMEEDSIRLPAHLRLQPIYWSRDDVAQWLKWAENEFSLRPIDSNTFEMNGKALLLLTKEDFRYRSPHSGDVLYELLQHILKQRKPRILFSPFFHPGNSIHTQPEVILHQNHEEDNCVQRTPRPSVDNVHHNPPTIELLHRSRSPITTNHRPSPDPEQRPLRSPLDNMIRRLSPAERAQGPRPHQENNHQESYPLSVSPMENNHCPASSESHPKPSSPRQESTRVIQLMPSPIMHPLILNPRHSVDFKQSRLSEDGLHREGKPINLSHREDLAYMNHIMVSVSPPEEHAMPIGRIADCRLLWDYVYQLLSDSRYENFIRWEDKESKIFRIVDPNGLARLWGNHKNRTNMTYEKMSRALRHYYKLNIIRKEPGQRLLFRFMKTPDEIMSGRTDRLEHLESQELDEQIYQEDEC
Chain of ELF1 (P32519 whole entry): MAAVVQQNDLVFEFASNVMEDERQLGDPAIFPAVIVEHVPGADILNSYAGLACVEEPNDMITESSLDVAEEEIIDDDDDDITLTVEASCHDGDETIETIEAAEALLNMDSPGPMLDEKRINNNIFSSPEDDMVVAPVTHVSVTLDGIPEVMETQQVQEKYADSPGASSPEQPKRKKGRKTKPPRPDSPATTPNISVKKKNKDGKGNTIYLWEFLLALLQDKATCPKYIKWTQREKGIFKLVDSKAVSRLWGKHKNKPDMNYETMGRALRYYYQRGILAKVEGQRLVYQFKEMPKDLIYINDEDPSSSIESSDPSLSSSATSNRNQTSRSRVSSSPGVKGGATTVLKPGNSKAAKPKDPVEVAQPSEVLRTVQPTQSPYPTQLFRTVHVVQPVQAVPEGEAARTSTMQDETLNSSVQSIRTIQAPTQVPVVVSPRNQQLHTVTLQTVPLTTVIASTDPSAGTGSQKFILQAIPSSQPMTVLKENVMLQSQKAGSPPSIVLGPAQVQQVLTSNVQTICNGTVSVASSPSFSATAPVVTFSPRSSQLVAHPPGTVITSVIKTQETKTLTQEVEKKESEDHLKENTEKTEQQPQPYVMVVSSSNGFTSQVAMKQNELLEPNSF
Chain of SPIB (Q01892 whole entry): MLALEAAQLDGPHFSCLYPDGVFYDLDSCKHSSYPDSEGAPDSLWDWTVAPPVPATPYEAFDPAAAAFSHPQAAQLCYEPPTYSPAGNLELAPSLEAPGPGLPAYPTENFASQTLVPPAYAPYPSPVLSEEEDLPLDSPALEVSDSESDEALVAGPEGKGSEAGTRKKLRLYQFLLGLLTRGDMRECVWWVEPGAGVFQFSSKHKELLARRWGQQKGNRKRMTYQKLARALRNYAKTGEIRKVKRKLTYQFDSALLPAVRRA
Chain of ELF4 (Q99607 whole entry): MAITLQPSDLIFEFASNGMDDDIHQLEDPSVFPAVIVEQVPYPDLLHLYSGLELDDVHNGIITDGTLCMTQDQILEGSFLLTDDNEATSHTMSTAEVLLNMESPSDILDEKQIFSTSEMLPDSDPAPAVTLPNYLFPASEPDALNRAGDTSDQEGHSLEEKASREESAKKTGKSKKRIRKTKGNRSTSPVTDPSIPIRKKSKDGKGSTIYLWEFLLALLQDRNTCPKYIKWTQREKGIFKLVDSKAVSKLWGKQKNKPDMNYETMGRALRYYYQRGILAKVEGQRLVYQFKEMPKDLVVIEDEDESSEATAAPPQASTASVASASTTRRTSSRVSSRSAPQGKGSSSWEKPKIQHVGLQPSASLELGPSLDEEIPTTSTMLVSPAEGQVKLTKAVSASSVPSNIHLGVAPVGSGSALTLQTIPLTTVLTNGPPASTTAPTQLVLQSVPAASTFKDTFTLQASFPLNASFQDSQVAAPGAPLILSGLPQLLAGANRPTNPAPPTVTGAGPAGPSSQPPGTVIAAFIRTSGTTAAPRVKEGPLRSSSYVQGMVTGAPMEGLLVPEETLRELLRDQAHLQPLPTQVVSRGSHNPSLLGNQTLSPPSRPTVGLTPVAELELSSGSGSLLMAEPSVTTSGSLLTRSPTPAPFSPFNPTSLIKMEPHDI

Take TGGCCG: the binding signal with ELK1 was 1.19 fold enrichment (6-mer frequency, TF over GST control); with GABPA, 1.15 fold enrichment (6-mer frequency, TF over GST control); in the assay with ERG it was 1.19 fold enrichment (6-mer frequency, TF over GST control); with ELF1, 1.08 fold enrichment (6-mer frequency, TF over GST control); with EHF it was 1.02 fold enrichment (6-mer frequency, TF over GST control); with SPI1, 1.14 fold enrichment (6-mer frequency, TF over GST control). Moreover, the binding signal was 1.17 fold enrichment (6-mer frequency, TF over GST control) in the assay with SPIB; 1.22 fold enrichment (6-mer frequency, TF over GST control) in the assay with FEV; 1.17 fold enrichment (6-mer frequency, TF over GST control) in the assay with ETV5; 1.08 fold enrichment (6-mer frequency, TF over GST control) with ELF4; 1.06 fold enrichment (6-mer frequency, TF over GST control) with ELK4; 1.04 fold enrichment (6-mer frequency, TF over GST control) with ETV2. The binding signal in the assay with ETV1 is 1.04 fold enrichment (6-mer frequency, TF over GST control); with ERF, 1.05 fold enrichment (6-mer frequency, TF over GST control); in the assay with ETV3L it was 1.07 fold enrichment (6-mer frequency, TF over GST control); in the assay with ETS2 it was 1.06 fold enrichment (6-mer frequency, TF over GST control); with ETV7, 1.06 fold enrichment (6-mer frequency, TF over GST control); in the assay with ETV3 it was 1.11 fold enrichment (6-mer frequency, TF over GST control). For the same sequence, the binding signal in the assay with ETV6 is 1.11 fold enrichment (6-mer frequency, TF over GST control).
